# ChEMBL document CHEMBL3988442, “University of Dundee, Small-Polar-MMV Screening Library” (2021)
# Screen size: about 48,000 compounds; about 13,000 (27%) showed an effect of 50% or more. The list shows a part of the results.
# Test system: Wolbachia pipientis
# Assay: Anti-Wolbachia Cell-Based Screen
# Format: functional
# Set-up: scale not given: in the data most compounds retested in dose-response had high values
# Settings: 5 µM
row,Structure (SMILES),Percent Effect
1,O=C(O)c1nnn(Cc2cccc(C(F)(F)F)c2)c1-c1ccccn1,11.55%
2,CN(Cc1coc(-c2ccccc2)n1)CC1CCCN1c1cccnn1 (stereo unspecified),26.49%
3,Cc1cc(CN2CCC(CNC(=O)Cc3ccc(F)cc3)C2)[nH]n1 (stereo unspecified),4.609%
4,COCc1nc2nc(O)c3c(n2n1)NC(=O)CC3c1ccccc1Cl (stereo unspecified),-6.394%
5,COc1cc(Cl)ccc1C(=O)NCC(=O)Nc1nccs1,-9.549%
6,Cc1ccnc(NCCNC(=O)CCNC(=O)c2ccccc2F)c1,6.973%
7,CCc1ccc(S(=O)(=O)N2CC3(COC(C)(C)OC3)C2)s1,-8.267%
8,Cc1ccc(NC(=O)NC(C)c2nc[nH]n2)s1 (stereo unspecified),10.15%
9,Cc1ccc(CNC(=O)N(C)Cc2ccc([S+](C)[O-])cc2)s1 (stereo unspecified),-1.725%
10,CN1CC(=O)N(c2cccc(F)c2)CC12CCN(Cc1ccsc1)C2.O=C(O)C(F)(F)F.O=C(O)C(F)(F)F (stereo unspecified),7.196%
11,O=C(Nc1ccnc(OC2CCOC2)c1)c1ccc(F)cc1Cl (stereo unspecified),-10.63%
12,O=S(=O)(CCC1CCCO1)NCc1ncc(-c2ccccc2)o1 (stereo unspecified),-10.29%
13,COCCN(C)C[C@@H]1CN(C(=O)c2cccc(Cl)c2)C[C@@H]1CO,153.3%
14,COCCn1ccnc1C1CCCN(c2ncnc3c2CCC3)C1 (stereo unspecified),-0.4091%
15,Cc1cc(CC(=O)NCC(O)COc2ccc(F)c(F)c2)no1 (stereo unspecified),-5.317%
16,CNC(=O)c1cc(C)n(-c2ccccc2)n1,92.62%
17,CC(=O)N1CCC(NC2(Cc3cc(CN(C)C)on3)COC2)CC1,-3.87%
18,COc1ccccc1S(=O)(=O)N1CC(N(C)C)Cc2ccccc21 (stereo unspecified),4.709%
19,CC(Cn1cccn1)NC(=O)NCCc1ccc(Cl)s1 (stereo unspecified),2.539%
20,CCc1ccc2c(c1)C(CCNC(=O)Cc1ccc(F)cc1)C(=O)N2 (stereo unspecified),3.277%
21,Cc1nc(N(C)C)nc(C)c1NS(=O)(=O)c1ccc(OC(F)(F)F)cc1,120.1%
22,O=C(NCCn1ccnc1)N1CCCC1c1ccsc1 (stereo unspecified),8.592%
23,CC(C(=O)NC1CC1)S(=O)(=O)Cc1nc(Cc2ccccc2)no1 (stereo unspecified),-3.587%
24,CCSc1cncc(NCc2ccc(N3CCNC(=O)C3)cc2)n1,-9.871%

row,Structure (SMILES),Percent Effect
1,O=C(c1ccccn1)N1CCC(Cc2cnc3[nH]ccc3c2)CC1,136.1%
2,Cc1cc(CNc2ccc3nc(C)sc3c2)no1,5.343%
3,CC1CN(Cc2ccccc2)CCCN1CCCS(C)(=O)=O (stereo unspecified),-4.156%
4,CC(Nc1nc2c(cnn2C)c(=O)[nH]1)c1ccc2c(c1)CCCC2 (stereo unspecified),4.227%
5,O=S1(=O)COCCN1Cc1cccc(Cl)c1,-18.09%
6,COc1cccc(C2CCCN2Cc2nc3c(cnn3C)c(=O)[nH]2)c1 (stereo unspecified),-3.209%
7,Cc1cc(C(N)=O)ccc1NC(=O)c1nc(N2CCCC2)ncc1Cl,-12.29%
8,CSc1ccc(C(=O)N2CC(=O)N(Cc3cccs3)CC(O)C2)cc1 (stereo unspecified),110.9%
9,CC(=O)c1ccc(S(=O)(=O)Nc2cnn(C3CCOCC3)c2)cc1,124.1%
10,CC(=O)NCCNC(=O)c1ccc(C)c(-n2cccc2)c1,112.1%
11,NC(=O)c1cc(C2CCCN(C(=O)CCc3cccs3)C2)n[nH]1 (stereo unspecified),95.12%
12,Cc1noc(C(C)N2CCN(c3ncnc4ccccc34)CC2)n1 (stereo unspecified),-16.31%
13,CN(C)c1cc2c(nn1)CCN(C(=O)c1cc3c(s1)CCOC3)C2,-8.36%
14,Cc1csc(C(C)(C)NCC(=O)N2CCCC(C(N)=O)C2)n1 (stereo unspecified),-19.83%
15,COc1ccc2c(c1)CC(NC(=O)NCc1cccs1)CO2 (stereo unspecified),-5.09%
16,O=C1CN(c2ccc(CNC(=O)NCCO)cc2)CCN1,104.3%
17,Cc1cc(CS(=O)(=O)NCC2CCCCC2)on1,-6.001%
18,CCCN(CCC)C1(Cc2cc(-c3cccc(O)c3)on2)COC1,-7.184%
19,Cc1nc(C(Cc2ccsc2)NC(=O)CCN2CCOCC2)sc1C (stereo unspecified),158.4%
20,COc1ccc(-c2nc(C(=O)NCC3CCOC3)cs2)cc1OC (stereo unspecified),119.6%
21,CCC(C)Oc1cc(C(=O)Nc2nnc(C(C)C)[nH]2)ccn1 (stereo unspecified),-13.47%
22,Cc1occc1C(=O)N1CCC2(CCCN(CC3CCC3)C2=O)C1 (stereo unspecified),-0.1295%
23,Cc1ncsc1CN1CC[C@H]2OCC[C@@]2(C(=O)N2CCCC2)C1,-2.591%
24,CN(C)c1cc(C(F)(F)F)nc(N2CCCC2c2ccccn2)n1 (stereo unspecified),96.36%

row,Structure (SMILES),Percent Effect
1,CNS(=O)(=O)c1cc(C(=O)NC2COc3ccccc3C2)ccc1OC (stereo unspecified),-1.094%
2,Cc1nc2c(c(=O)n1C)CCN(C(=O)CCc1ccccc1O)CC2,-32.69%
3,O=C(NCC1(O)CCC1)c1cccc(-n2cccn2)c1,119.5%
4,CCOCc1cnc2n1CCN(C(=O)c1ccccc1)C2C (stereo unspecified),105.6%
5,NC(=O)CN1CCCN(C(=O)c2ccn(-c3ccc(F)cc3)n2)CC1,9.69%
6,CC(=O)N1CCO[C@@H]2CN(S(=O)(=O)c3ccccc3F)C[C@@H]2C1,-1.494%
7,CCc1nnc(C(C)N2CCN(CCC(C)(C)C)CC2)o1 (stereo unspecified),109.6%
8,Cc1ccc(C(=O)N(C)CC(=O)NCC(F)(F)F)cn1,99.88%
9,CC(C)C(=O)NCCC(=O)N1CCN(c2ccccn2)CC1,125.4%
10,CCOCCN(C)C(c1cccnc1)c1ccc(F)cc1F (stereo unspecified),-0.1699%
11,CCc1cc(CNC(=O)Nc2cc(F)cc(N3CCCC3)c2)on1,-27.71%
12,CCn1ncc(Cn2cc(Cl)c(N)n2)c1C,0.6319%
13,O=C(Cn1ccc2ccccc21)Nc1cc(N2CCOCC2)ncn1,-11.42%
14,CC(=O)N1N=C(c2ccco2)OC1C(=O)NCCc1ccc(O)cc1 (stereo unspecified),112.2%
15,Cc1cccc(CN2CCC3(CCCN(C(=O)NC4CC4)C3)C2=O)n1.O=C(O)C(F)(F)F (stereo unspecified),34.29%
16,CCCC1CN(CCOc2ccccc2)C(=O)c2cccnc2O1 (stereo unspecified),157.7%
17,NC1CCCCN(Cc2ccccc2CS(=O)(=O)c2ccccc2)C1 (stereo unspecified),-12.21%
18,O=C(c1ncoc1C1CCCO1)N1CC2(CCCC2)c2ccccc21 (stereo unspecified),-7.876%
19,O=C1OC2(CCNCC2)CN1CC(=O)N1CCCC1c1ccco1 (stereo unspecified),-0.7494%
20,CNc1nccc(-c2cn(C)nc2C)n1,5.366%
21,CCOC(C)c1nc(CN2CCN(c3nccc(C)n3)CC2)cs1 (stereo unspecified),-8.527%
22,CC(C)c1cccc(N2CCCC3(CCC(=O)N(C4CC4)C3)C2)n1 (stereo unspecified),105.3%
23,CCc1cnc(CN(C)C2CCN(CCn3cc(C#N)cn3)C2)o1 (stereo unspecified),85.15%
24,Cc1nc(CN(C)C(=O)C2CC(=O)N(c3cccc(O)c3)C2)cs1 (stereo unspecified),-3.806%

row,Structure (SMILES),Percent Effect
1,COc1c(CNCc2cccc(Cn3cncn3)c2)c(C)nn1C,94.36%
2,Cl.c1cnc2c(c1)cc([C@@H]1CCCO1)n2CCN1CCOCC1,92.89%
3,CCN1CCN(C(=O)CCC2CCN(C(C)CCC(=O)OC)CC2)CC1 (stereo unspecified),-3.151%
4,Cc1cc(CS(=O)(=O)NC2CCCc3ccccc32)on1 (stereo unspecified),-2.074%
5,Cc1cccc2cc(CN3CCC(O)(CN4CCCC4)CC3)c(=O)[nH]c12,-13.98%
6,CCn1cc(N)c(C(=O)NCc2cnn(C)c2)n1,-9.614%
7,Cc1cc(CN(C)C(=O)NCc2ccnc(N(C)C)c2)no1,-11.21%
8,CNc1cc(C)nc(-c2cc(NCCO)nc3[nH]ccc23)n1,88.51%
9,Cl.c1cc(CNc2cnc(C3CCCN3)cn2)ccn1 (stereo unspecified),93.64%
10,COCc1nc(CN2CCC3(CCCO3)CCC2=O)no1 (stereo unspecified),-11.19%
11,CCN(CC)c1ncc(Cl)c(C(=O)NC2CCc3nccn3C2)n1 (stereo unspecified),-2.888%
12,CCN(CC)CC[C@H]1CN(C(=O)NC2CCCCC2)CC[C@H]1CC(=O)O,-0.6664%
13,CN(C(=O)CNCCn1cccn1)C1(C#N)CCCCC1,-7.323%
14,Cc1ccc(S(=O)(=O)N2CCOc3ccccc32)cc1C(=O)O,-0.06219%
15,Cc1ccc(CN2C[C@H]3C[C@H](C(=O)NCC4CC4)N(C)[C@H]3C2)o1,105.7%
16,CC(C)(C)n1ncc(C(=O)NCCCC(N)=O)c1C(F)(F)F,6.459%
17,Cc1ccc(C(=O)N2CC[C@@H]3[C@H]2CCC(=O)N3CC2CC2)o1,4.088%
18,CC(O)CN1CCN(C(=O)c2cnn(-c3ccccc3F)c2)CC1 (stereo unspecified),-7.908%
19,CCCN1CCN(C(=O)C(C)n2cc(Br)cn2)CC1 (stereo unspecified),6.17%
20,Cc1cccc(CN2C(=O)CO[C@@H]3CN(C4CCOCC4)C[C@H]32)c1.O=C(O)C(F)(F)F,109.7%
21,CC(C)CNC(=O)Cn1cc(C(N)=O)c(-c2ccccc2)n1,7.305%
22,COCCN(Cc1ccc(C)o1)C(=O)Nc1ncc(C)s1,4.146%
23,Cc1ccc(C)c(C(=O)NC2CCC(N3C(=O)CCC3=O)CC2)c1 (stereo unspecified),7.383%
24,Cc1cc(C)c2cc(CNCc3ccco3)c3nn(C)c(=O)n3c2c1,111.5%
